# Data reported in the supplement of paper PMC11865577.
# Structures can show the parent of a compound that is named as a salt.
# Key:
# Assay in all cases: normalised indicator fluorescence (fraction of RNA + indicator signal without compound); higher = less displacement of indicator (weaker competition)
# Details in all cases: compound concentration: 5 uM, 30 min
# hsa-mir-191 loop = tested on: hsa-mir-191 loop
# In short: (§1)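 Compounds, each at about 5 uM final from 0.25 μL of 1 mM DMSO stock, were tested in 96-well plates for displacement of TO-PRO-1 or TO-PRO-3 from RNA in 20 mM phosphate pH 7.0, 20 mM NaCl, 80 mM KCl. Fluorescence was recorded after 30 min on an Infinite 200 PRO (excitation 485 or 620 nm). Reported values are averages of two independent experiments, calculated as indicator fluorescence minus the buffer-plus-indicator blank, divided by the RNA-plus-indicator signal without compound.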
# hsa-mir-21 loop = tested on: hsa-mir-21 loop
# In short: as §1
# hsa-mir-221 loop = tested on: hsa-mir-221 loop
# In short: as §1
# hsa-mir-374a loop = tested on: hsa-mir-374a loop
# In short: as §1
# hsa-mir-6850 loop = tested on: hsa-mir-6850 loop
# In short: as §1
# [1] = indicator: TO-PRO-1 0.1 uM, RNA concentration: 0.1 uM
# [2] = indicator: TO-PRO-3 0.5 uM, RNA concentration: 0.5 uM
SMILES,normalised indicator fluorescence (hsa-mir-191 loop; [1]),normalised indicator fluorescence (hsa-mir-191 loop; [2]),normalised indicator fluorescence (hsa-mir-21 loop; [1]),normalised indicator fluorescence (hsa-mir-21 loop; [2]),normalised indicator fluorescence (hsa-mir-221 loop; [1]),normalised indicator fluorescence (hsa-mir-221 loop; [2]),normalised indicator fluorescence (hsa-mir-374a loop; [1]),normalised indicator fluorescence (hsa-mir-374a loop; [2]),normalised indicator fluorescence (hsa-mir-6850 loop; [1]),normalised indicator fluorescence (hsa-mir-6850 loop; [2])
CC(C)N(CCCCOCC(=O)NS(C)(=O)=O)c1cnc(-c2ccccc2)c(-c2ccccc2)n1 [Selexipag],1.04,1.01,1.07,1.07,1.05,1.12,1.14,1.11,1.1,1.09
COc1nc(-c2ccc3c(c2)OCO3)n(-c2ccc(NC(=O)CSc3ccccc3)cc2)n1 [SecinH3],1.09,1.02,0.961,1.2,1.02,1.1,1.01,1.12,1,0.992
COc1ccc(-c2coc3cc(O)ccc3c2=O)cc1O [Calycosin],1.08,1.02,1,1.06,1.03,1.08,1.01,1.25,1.01,1.07
Oc1ccc(OC2CCCCO2)cc1 (stereo not drawn) [Deoxyarbutin],1.11,1.06,1.03,1.06,1.03,1.1,1.03,1.13,0.979,1
Cc1cc(C(C)(C)C)c(O)c(C(C)(C)C)c1,1.01,1.04,1.04,1,1.05,1.12,1.11,1.19,0.924,1.06
CC(C)OC(=O)CCC/C=C\C[C@@H]1[C@@H](CC[C@@H](O)CCc2ccccc2)[C@H](O)C[C@@H]1O [Latanoprost],1.01,1.03,0.985,0.978,1.01,1.05,1.01,1.06,1.06,1.04
C[C@@H]1O[C@@H](Oc2c(-c3cc(O)c(O)c(O)c3)oc3cc(O)cc(O)c3c2=O)[C@H](O)[C@H](O)[C@H]1O [Myricetrin],0.952,1.05,0.962,1.07,0.97,1.09,1.07,1.17,0.944,1.08
NC(=O)N/N=C/c1ccc([N+](=O)[O-])o1 [Furacilin],1.06,1.02,0.909,1.06,1.14,1.03,1.15,1.16,0.927,1.04
CNc1ccc([N+](=O)[O-])c(Nc2ccc3[nH]ncc3c2)n1,0.903,0.996,0.899,1.02,0.959,1.15,1.1,1.35,0.93,0.929
CN(C)CCCN1c2ccccc2CCc2ccc(Cl)cc21 [Clomipramine hydrochloride],1,1.1,0.961,0.987,1.07,1.01,1.14,1.02,0.864,1.08
N#Cc1c(NC(=O)c2cccc3ccccc23)sc2c1CCCC2,1.04,0.988,1.02,1.01,0.919,1.02,–,0.983,1.08,1.02
COC1=CC(=O)c2ccccc2C1=O [2-Methoxynaphthoquinone],1.01,1.03,0.993,1.05,1.06,1.06,1.14,1.19,0.946,1.07
N=C(NCCCCCCNC(=N)NC(=N)Nc1ccc(Cl)cc1)NC(=N)Nc1ccc(Cl)cc1 [Chlorhexidine],0.988,1.04,1.05,1,0.96,0.994,1.05,1.05,0.83,1.07
O=c1cc(-c2ccccc2)oc2cc(O)c(O)c(O)c12 [Baicalein],0.599,0.956,0.653,0.944,0.767,0.926,0.88,0.91,0.918,1.05
CC1(C)CC(=O)c2c(C(F)(F)F)nn(-c3ccc(C(N)=O)c(N[C@H]4CC[C@H](O)CC4)c3)c2C1,1.03,1.03,0.989,1.04,0.978,1.18,1.01,1.13,0.777,0.989
CC(C)c1cc(C(C)C)c(CC(=O)NS(=O)(=O)Oc2c(C(C)C)cccc2C(C)C)c(C(C)C)c1 [Avasimibe],1.05,1.12,0.952,1.08,1.05,1.03,1.08,–,0.985,0.948
[I-].[K+] [Potassium iodide],1.06,1.08,1.11,1.03,1.08,1.03,1.21,1.05,1.07,1.07

SMILES,normalised indicator fluorescence (hsa-mir-191 loop; [1]),normalised indicator fluorescence (hsa-mir-191 loop; [2]),normalised indicator fluorescence (hsa-mir-21 loop; [1]),normalised indicator fluorescence (hsa-mir-21 loop; [2]),normalised indicator fluorescence (hsa-mir-221 loop; [1]),normalised indicator fluorescence (hsa-mir-221 loop; [2]),normalised indicator fluorescence (hsa-mir-374a loop; [1]),normalised indicator fluorescence (hsa-mir-374a loop; [2]),normalised indicator fluorescence (hsa-mir-6850 loop; [1]),normalised indicator fluorescence (hsa-mir-6850 loop; [2])
O=C(Nc1nc2ccc(NC(=O)C34CC5CC(CC(C5)C3)C4)cc2s1)c1ccccc1,1,1.02,0.991,1.02,1.14,1.05,1.1,1.06,0.997,0.982
COc1ccc(-c2nc(-c3cc(C(F)(F)F)cc(C(F)(F)F)c3)n(Cc3ccc(C(N)=O)cc3)c2-c2ccc(OC)cc2)cc1 [Apoptozole],0.992,1.01,1.01,1.03,1.05,1.21,1.06,1.36,0.966,0.976
Cc1cc(NC(=O)c2cccc(NC(=O)/C=C/CN(C)C)c2)ccc1Nc1nccc(-c2cccnc2)n1,1.03,1.05,0.972,1.01,1.04,1.02,1.08,1.05,1.06,0.942
CC(=O)CCCCn1c(=O)c2c(ncn2C)n(C)c1=O [Pentoxifylline],1.05,1.01,1.02,1.04,1.01,1.02,1.04,0.959,0.943,0.997
O=C1c2c(O)cc(O)cc2OC(c2ccc(O)c(O)c2)C1O (stereo not drawn) [Taxifolin],0.994,1.06,0.976,1.05,1.05,1.11,1.13,1.15,0.944,1.08
O=C(/C=C/C=C/c1ccc2c(c1)OCO2)N1CCCCC1 [Piperine],1.02,1.01,0.903,1.05,0.997,0.908,1.16,1.16,1.13,1.04
Cn1cc(C2=C(c3cn(CCCSC(=N)N)c4ccccc34)C(=O)NC2=O)c2ccccc21 [Ro 31-8220 Mesylate],1.38,0.894,–,0.929,–,0.947,–,1.02,1.08,0.859
CC(=O)O[C@H]1C[C@@]2(C)[C@@H](C[C@@H](O)[C@H]3[C@@]4(C)CC[C@@H](O)[C@@H](C)[C@@H]4CC[C@@]32C)/C1=C(\CCC=C(C)C)C(=O)O [Sodium fusidate],1.06,1.05,0.986,1.07,1.01,1.03,1.09,1.11,0.956,1.02
CCNC(=O)c1noc(-c2cc(Cl)c(O)cc2O)c1-c1ccc(OC)cc1,1.05,1.04,1.06,1.06,1.06,0.964,1.1,1.17,1.03,1.05
C[C@H]1[C@H](C)CC[C@]2(C(=O)O)CC[C@]3(C)C(=CC[C@@H]4[C@@]5(C)C[C@@H](O)[C@H](O)[C@@](C)(CO)[C@@H]5CC[C@]43C)[C@H]12 [Asiatic acid],0.974,1.01,0.904,1.07,1.03,0.961,1.15,1.06,0.846,1.03
CN(C)C[C@@H]1CCn2cc(c3ccccc32)C2=C(C(=O)NC2=O)c2cn(c3ccccc23)CCO1 [Ruboxistaurin hydrochloride],1.1,1.04,0.991,1.01,1,1.12,1.03,1.24,0.894,0.897
Cn1cc(-c2ccc3c(c2)CCN3C(=O)Cc2cccc(C(F)(F)F)c2)c2c(N)ncnc21,1.04,1.1,1.06,1.07,1.08,1.03,1.23,1.18,0.993,1.18
O=c1c(O)c(-c2ccccc2)oc2cc(O)cc(O)c12 [Galangin],1.05,1.08,1,1.04,1.03,1.22,1.11,1.3,0.971,1.07
CO[C@@H]1[C@H](N(C)C(=O)c2ccccc2)C[C@H]2O[C@]1(C)n1c3ccccc3c3c4c(c5c6ccccc6n2c5c31)C(=O)NC4 [Midostaurin],1.16,1.04,1.09,1.06,1.18,0.972,–,1.43,1.02,1.02
CC(=O)O[C@H]1C[C@@]2(C)[C@@H](C[C@@H](O)[C@H]3[C@@]4(C)CC[C@@H](O)[C@@H](C)[C@@H]4CC[C@@]32C)/C1=C(\CCC=C(C)C)C(=O)O [Fusidine],0.992,1.01,0.976,1.08,1.04,1.02,1.15,1.21,1.06,1.06
O=c1cc(-c2ccc(O)c(-c3c(O)cc(O)c4c(=O)cc(-c5ccc(O)cc5)oc34)c2)oc2cc(O)cc(O)c12 [Amentoflavone],0.994,1.42,1.16,1.23,1.19,1.17,1.29,–,1.07,1.03
